This is an account of results in PubChem BioAssay (NCATS).

Records with an inconclusive call do not appear. Active and inactive are the calls of the source.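 How the source made its calls, unless noted: active means compounds whose dose series gives a full or clear partial fitted curve of increased nuclear translocation; inconclusive means weak partial curve or effect only at the top dose; inactive means no dose-dependent translocation response.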 Bounds are passed on as bounds.

The target in assay [1] is Glucocorticoid receptor (Homo sapiens) (UniProt P04150). The assay is described as follows: GR-GFP Redistribution (AID 450). Further: potency means the concentration at half of the fitted maximal effect. As to conditions: U2OS GR-GFP nuclear translocation, laser cytometry, 2 h.
Chain of Glucocorticoid receptor (Homo sapiens) (P04150 whole entry, looked up): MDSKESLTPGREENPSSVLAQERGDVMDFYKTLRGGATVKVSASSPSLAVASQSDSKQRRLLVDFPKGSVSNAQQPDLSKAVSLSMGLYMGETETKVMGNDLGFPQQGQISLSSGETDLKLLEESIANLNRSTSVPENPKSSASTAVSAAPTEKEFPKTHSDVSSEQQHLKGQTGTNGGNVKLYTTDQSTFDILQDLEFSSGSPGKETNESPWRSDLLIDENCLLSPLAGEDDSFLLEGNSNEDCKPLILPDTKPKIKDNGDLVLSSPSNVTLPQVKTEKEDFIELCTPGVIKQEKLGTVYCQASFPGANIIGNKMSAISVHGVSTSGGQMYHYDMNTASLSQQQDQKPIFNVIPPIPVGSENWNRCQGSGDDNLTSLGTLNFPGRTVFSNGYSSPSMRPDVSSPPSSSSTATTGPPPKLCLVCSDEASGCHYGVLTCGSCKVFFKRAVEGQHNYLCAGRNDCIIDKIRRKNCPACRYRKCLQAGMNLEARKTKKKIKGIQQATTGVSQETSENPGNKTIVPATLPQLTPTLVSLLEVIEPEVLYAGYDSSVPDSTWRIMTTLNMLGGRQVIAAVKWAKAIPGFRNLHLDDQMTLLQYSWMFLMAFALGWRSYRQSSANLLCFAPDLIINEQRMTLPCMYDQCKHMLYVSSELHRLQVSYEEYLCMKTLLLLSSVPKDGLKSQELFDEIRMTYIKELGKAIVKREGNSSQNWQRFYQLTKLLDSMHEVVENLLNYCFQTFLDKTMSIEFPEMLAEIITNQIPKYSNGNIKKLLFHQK
Assay [2] in a line: Cell Viability - LYMP1-002 - Assay at 16 hr (AID 948; active means well fitted curve in the direction sought with a large enough effect; an effect the other way counts as inactive or inconclusive;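 further: 0% = DMSO alone and full effect = 92 µM tetraoctylammonium bromide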). As to conditions: LYMP1-002 lymphoblastoid cell viability; series mostly up to 92.2 µM. In short, it runs like this:
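In this qHTS, lymphoblastoid LYMP1-002 cells (human) receive compounds for 16 hr at 37 C. Viability is taken from CellTiter-Glo ATP luminescence, and AC50 derives from standard Hill fits.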

A short description of assay [3]: MultiTox-Fluor Cytotoxicity Assay - LYMP1-002 - Dead Cells (AID 960; active means well fitted curve in the direction sought with a large enough effect; an effect the other way counts as inactive or inconclusive;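 further: 0% = DMSO and 100% = tetraoctylammonium bromide; nearly all actives have a fitted effect of over 60% in size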). The following applies: LYMP1-002 lymphoblastoid cells, dead-cell protease fluorescence; series mostly up to 46.1 µM. The method, boiled down:
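Human lymphoblastoid LYMP1-002 cells, 2500/well, treated 16 h at 37 C; dead-cell protease cleavage of bis-AAF-R110 read by fluorescence (485/520); normalized to DMSO and 15 uM tetraoctylammonium bromide; AC50 from Hill fit.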

The nature of assay [4]: Cell Viability - LYMP2-017 (AID 972; active means well fitted curve in the direction sought with a large enough effect; an effect the other way counts as inactive or inconclusive; further: on the % scale 0 is the no-effect control and ±100 the full control effect; nearly all actives have a fitted effect of over 55% in size). As to conditions: LYMP2-017 lymphoblastoid cell viability; series mostly up to 92.2 µM. The method, boiled down:
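LYMP2-017 human lymphoblastoid cells (2500/well) settled 5 hr at 37 C, then exposed to compound 24 hr at 37 C in complete medium. Viability taken as intracellular ATP by CellTiter-Glo luminescence after 30 min at RT; AC50 from Hill fits.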

Assay [5] is described as follows: Cell Viability - LYMP2-002 (AID 977; active means well fitted curve in the direction sought with a large enough effect; an effect the other way counts as inactive or inconclusive;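 further: compound exposure lasted 24 h at 37 °C; plate controls were DMSO only for no effect and 92 µM tetraoctylammonium bromide for full effect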). The following applies: LYMP2-002 lymphoblastoid cell viability, qHTS; series mostly up to 92.2 µM. In short, it runs like this: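 Cytotoxicity is scored as concentration-dependent loss of cellular ATP in a human lymphoblastoid line after 24 hr compound treatment at 37 C. AC50 is obtained by modelling concentration-response data with the Hill equation.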

Assay [6] can be described thus: Cell Viability - LYMP2-016 (AID 984; active means well fitted curve in the direction sought with a large enough effect; an effect the other way counts as inactive or inconclusive; further: on the % scale 0 is the no-effect control and ±100 the full control effect; nearly all actives have a fitted effect of over 55% in size). As to conditions: LYMP2-016 lymphoblastoid cell viability, qHTS; series mostly up to 92.2 µM. The method, boiled down: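 Concentration-dependent ATP depletion measured in LYMP2-016 lymphoblastoid cells, 24 h, 37 C; luciferase-based luminescent detection; Hill-equation AC50.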
Background: In qHTS, concentration-response curves come from the screen itself.

The nature of assay [7]: qHTS assay for small molecule antagonists of peroxisome proliferator-activated receptor delta signaling (AID 588535).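 Further: cells co-treated with a PPAR-delta agonist as stimulator during compound exposure.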 The following applies: HEK293T PPARd-UAS-bla, beta-lactamase FRET ratio, 18 h; 460 nm channel. The method, boiled down: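 HEK293T PPAR-delta-UAS-bla cells, 4000/well, 2% charcoal/dextran FBS; 5 h 37 C; cpd titration; 18 h 37 C; CCF4 2 h RT; FI 460/530 nm; Hill fit → IC50, efficacy.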

Assay [8] deals with Vitamin D3 receptor (Homo sapiens) (UniProt P11473). The assay is described as follows: qHTS assay for small molecule agonists of vitamin D receptor signaling (AID 588543; calls by dose curve;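 further: 0% = DMSO basal and 100% = reference agonist control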). The following applies: HEK293T VDR-UAS-bla, beta-lactamase ratio, 16 h; series mostly up to 76.8 µM. The method, boiled down: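 Measured: β-lactamase reporter activity (CCF4, 405 nm excitation, 460/530 nm emission) in HEK293T VDR-UAS-bla cells after 16 h compound exposure at 37 °C. Normalization against 50 nM 1α,25-dihydroxyvitamin D3 and DMSO; Hill-fit EC50.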
Chain of Vitamin D3 receptor (Homo sapiens) (P11473 whole entry, looked up): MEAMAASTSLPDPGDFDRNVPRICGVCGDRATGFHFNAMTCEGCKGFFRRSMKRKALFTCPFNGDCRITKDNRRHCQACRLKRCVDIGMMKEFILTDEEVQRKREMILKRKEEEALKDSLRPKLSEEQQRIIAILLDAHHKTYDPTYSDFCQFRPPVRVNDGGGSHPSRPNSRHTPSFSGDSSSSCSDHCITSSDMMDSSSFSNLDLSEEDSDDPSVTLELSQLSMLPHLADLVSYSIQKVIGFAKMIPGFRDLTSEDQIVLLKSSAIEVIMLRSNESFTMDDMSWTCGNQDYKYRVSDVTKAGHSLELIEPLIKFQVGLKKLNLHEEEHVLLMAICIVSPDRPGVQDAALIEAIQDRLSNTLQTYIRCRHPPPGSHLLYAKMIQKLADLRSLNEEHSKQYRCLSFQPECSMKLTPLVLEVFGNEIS

For assay [9], the target named is Thyroid hormone receptor beta (Homo sapiens) (UniProt P10828). The assay is described as follows: qHTS assay for small molecule agonists of thyroid hormone receptor beta signaling (AID 588545; calls by dose curve). As to conditions: TR-UAS-bla GripTite HEK 293, beta-lactamase ratio, agonist mode, 18 h; series mostly up to 76.7 µM. In short, it runs like this:
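Cells (2500/well) were seeded, incubated 4 hrs at 37 C, dosed with a compound series, incubated 18 hrs, loaded with CCF4 dye for 2 hrs at RT, then read for fluorescence. Data were scaled between DMSO (0%) and 10 nM T3 (100%).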

Assay [10] has as its target Retinoic acid receptor RXR-alpha (Homo sapiens) (UniProt P19793). Briefly: qHTS assay for small molecule antagonists of retinoid X receptor alpha signaling (AID 588546; active means well fitted inhibition curve with a large enough effect in the signal ratio, with a control signal flat, not every such curve was filed as active; the % refers to the signal ratio;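 further: cells stimulated with 9-cis-retinoic acid as agonist; on the % scale 0 is the no-effect control and ±100 the full control effect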). The following applies: HEK293T RXRa-UAS-bla, beta-lactamase ratio, antagonist mode. In short, it runs like this:
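Beta-lactamase reporter inhibition, read as CCF4 fluorescence ratio (ex 405, em 460/530 nm) after 2 h at RT. HEK293T UAS-bla cells, 2500/well, were stimulated with 9-cis-RA at 500 or 100 nM final alongside test compound for 18 h at 37 C.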

Assay [11] has as its target Thyroid hormone receptor beta (Homo sapiens) (UniProt P10828). Briefly: qHTS assay for small molecule antagonists of thyroid hormone receptor beta signaling (AID 588547; active means well fitted inhibition curve with a large enough effect in the signal ratio, with a control signal flat, not every such curve was filed as active; the % refers to the signal ratio;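 further: cells stimulated with 0.4 nM T3 agonist during compound exposure; on the % scale 0 is the no-effect control and ±100 the full control effect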). The following applies: TR-UAS-bla HEK293, beta-lactamase ratio, antagonist mode, 18 h. In short, it runs like this: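 Inhibition of T3-driven (0.4nM final) beta-lactamase reporter activity was measured over 0.59 nM to 92 uM compound after 18 h at 37 C. The cells were GripTite HEK293 TR-UAS-bla in charcoal/dextran-stripped serum, with CCF4 ratio read-out and IC50 from Hill fits.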

Assay [12] in a line: qHTS assay for small molecule agonists of the antioxidant response element (ARE) signaling pathway (AID 651741; active means well fitted activation curve with a large enough effect in the signal ratio; the % refers to the signal ratio; further: % of control where 0% means no effect). As to conditions: HepG2 ARE-bla reporter, beta-lactamase FRET ratio, 16 h; series mostly up to 96 µM. The method, boiled down:
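Quantitative HTS in HepG2 cells stably expressing an ARE-beta-lactamase reporter; 16 h compound exposure at 37 C, followed by 2 h room-temperature incubation with LiveBLAzer B/G FRET substrate and fluorescence measurement.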

The nature of assay [13]: qHTS assay for small molecule activators of the nuclear factor-kappa B (NF-kB) signaling pathway (AID 651749; active means well fitted activation curve with a large enough effect in the signal ratio; the % refers to the signal ratio; further: % of control where 0% means no effect). The following applies: NF-kB-bla ME-180 cells, beta-lactamase FRET ratio, 16 h; stronger effect = higher value. In short, it runs like this:
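Readout: beta-lactamase reporter driven by an NF-kB response element, detected fluorescently as loss of FRET. Cells were the ME-180 line, treated 16 hr at 37C with pin-transferred compound.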

A short description of assay [14]: qHTS assay for small molecule disruptors of the mitochondrial membrane potential - 5 hr assay (AID 651755; calls by dose curve; further: on the % scale 0 is the no-effect control and ±100 the full control effect; nearly all actives have a fitted effect of over 40% in size). The following applies: JC-1-type ratio dye; series mostly up to 92.2 µM. In short, it runs like this:
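HepG2, 2,000 cells/well, overnight attach; cpd or DMSO 5 hr, 37C/5% CO2; Mito-MPS 30 min 37C; fluor 490/535 + 540/590 nm.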

The nature of assay [15]: qHTS assay for environmental chemicals that activate the Aryl hydrocarbon Receptor (AhR) signaling pathway (AID 651777; active means well fitted curve in the direction sought with a large enough effect; an effect the other way counts as inactive or inconclusive; further: % of control where 0% means no effect; nearly all actives have a fitted effect of over 15% in size). As to conditions: 1A2-DRE human hepatoma cells, luciferase, 24 h; activation: stronger effect = higher value. In short, it runs like this:
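AhR activation is scored as a rise in luciferase from a stable DRE–CYP1A2 promoter construct in human hepatoma cells. Treatment lasts 24 hr at 37 C; detection uses One-Glo after 30 min at room temperature.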

Assay [16] addresses Nuclear receptor ROR-gamma (Homo sapiens) (UniProt P51449). Briefly: qHTS assay for small molecule antagonists of the retinoid-related orphan receptor gamma (ROR-gamma) signaling pathway (AID 651802; active means well fitted curve in the direction sought with a large enough effect; an effect the other way counts as inactive or inconclusive;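 further: luciferase reporter luminescence driven by ROR response element; on the % scale 0 is the no-effect control and ±100 the full control effect; nearly all actives have a fitted effect of over 60% in size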). The following applies: ROR-gamma antagonist cell reporter assay; series mostly up to 92.2 µM. In short, it runs like this:
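CHO cells with TET-inducible ROR-gamma and RORE-luciferase reporter, dosed then doxycycline-induced. After 16 h at 37C, One-Glo luminescence read; decreased signal indicates antagonism.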

Assay [17] is described as follows: qHTS assay for cell viability of HEK293 cells (AID 743288; active means well fitted curve in the direction sought with a large enough effect; an effect the other way counts as inactive or inconclusive; further: on the % scale 0 is the no-effect control and ±100 the full control effect; nearly all actives have a fitted effect of over 50% in size). As to conditions: ATP luminescence (CellTiter-Glo), 18 h, stronger effect = lower value. In short, it runs like this:
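Luminescent ATP quantitation served as the viability read-out. Cells (parental HEK293, 2,000/well) received compounds after at least 5 h at 37 C and were exposed for 18 h before a 30 min room-temperature reagent step.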

Chain of Thyroid hormone receptor beta (Homo sapiens) (P10828 whole entry, looked up): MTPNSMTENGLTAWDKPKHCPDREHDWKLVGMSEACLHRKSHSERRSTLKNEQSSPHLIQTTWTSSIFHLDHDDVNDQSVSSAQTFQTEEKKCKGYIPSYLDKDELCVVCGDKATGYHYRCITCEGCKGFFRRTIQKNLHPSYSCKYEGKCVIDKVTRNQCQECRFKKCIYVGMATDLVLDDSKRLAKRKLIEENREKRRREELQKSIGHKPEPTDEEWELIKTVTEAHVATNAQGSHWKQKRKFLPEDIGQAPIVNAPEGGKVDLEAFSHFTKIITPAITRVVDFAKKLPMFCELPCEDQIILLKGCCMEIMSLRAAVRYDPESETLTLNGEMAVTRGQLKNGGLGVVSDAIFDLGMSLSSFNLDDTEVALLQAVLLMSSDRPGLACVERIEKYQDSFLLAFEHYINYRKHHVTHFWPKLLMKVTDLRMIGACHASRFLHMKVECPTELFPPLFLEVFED
Chain of Nuclear receptor ROR-gamma (Homo sapiens) (P51449 whole entry, looked up): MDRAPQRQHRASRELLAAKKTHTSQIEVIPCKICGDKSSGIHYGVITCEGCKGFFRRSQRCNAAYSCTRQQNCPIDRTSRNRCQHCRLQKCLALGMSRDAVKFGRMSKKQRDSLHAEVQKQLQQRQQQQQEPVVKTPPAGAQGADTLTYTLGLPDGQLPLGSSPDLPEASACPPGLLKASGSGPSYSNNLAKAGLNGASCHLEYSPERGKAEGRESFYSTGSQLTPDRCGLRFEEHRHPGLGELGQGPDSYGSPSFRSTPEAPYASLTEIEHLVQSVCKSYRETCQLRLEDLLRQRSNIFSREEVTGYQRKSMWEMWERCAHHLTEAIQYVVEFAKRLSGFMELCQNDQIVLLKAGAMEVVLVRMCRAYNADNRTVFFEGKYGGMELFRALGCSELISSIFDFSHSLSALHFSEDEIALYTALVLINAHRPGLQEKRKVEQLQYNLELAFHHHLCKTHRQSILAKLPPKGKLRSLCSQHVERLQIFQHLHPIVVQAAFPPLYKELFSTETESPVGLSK
Chain of Retinoic acid receptor RXR-alpha (Homo sapiens) (P19793 whole entry, looked up): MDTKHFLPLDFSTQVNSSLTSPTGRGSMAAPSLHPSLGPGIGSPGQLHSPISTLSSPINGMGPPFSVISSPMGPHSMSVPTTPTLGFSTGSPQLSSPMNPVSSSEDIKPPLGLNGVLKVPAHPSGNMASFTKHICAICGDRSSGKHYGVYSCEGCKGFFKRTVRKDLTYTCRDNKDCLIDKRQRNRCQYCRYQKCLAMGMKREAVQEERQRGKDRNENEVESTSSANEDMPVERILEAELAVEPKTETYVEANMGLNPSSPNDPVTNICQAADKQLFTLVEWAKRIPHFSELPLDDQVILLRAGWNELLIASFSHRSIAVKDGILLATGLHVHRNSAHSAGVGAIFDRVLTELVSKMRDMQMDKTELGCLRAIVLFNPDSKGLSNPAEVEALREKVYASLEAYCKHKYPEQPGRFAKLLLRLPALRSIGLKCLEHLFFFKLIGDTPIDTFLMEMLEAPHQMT

In the case of `O=C(O)[C@H]1CCN1`, the Potency in [1] was > 46 µM (inactive).
Same read-out and setting: in the case of `C[C@]12CC[C@H](O)CC1=CC[C@@H]1[C@H]2CC[C@]2(C)C(=O)CC[C@H]12` it was > 46 µM (inactive); in that of `C[N+]1(C)C2CC(OC(=O)C(CO)c3ccccc3)CC1[C@@H]1O[C@H]21` (some centres undefined), > 46 µM (inactive).
As to `N[C@H](Cc1ccc(N(CCCl)CCCl)cc1)C(=O)O`, in [1], the Potency is > 46 µM (inactive).
The same measure, in the same setting: in the case of `C[C@@]12CC[C@H]3[C@@H](CC[C@@H]4C[C@H](O)CC[C@]43C)[C@H]1CC[C@H]2O` it was > 46 µM (inactive).
On the same count and under the same terms, in the case of `c1ccc2c(c1)Sc1ccccc1N2C[C@H]1CN2CCC1CC2` it was > 46 µM (inactive).
On the same count and under the same terms, in the case of `O=C(Nc1cc[c]([Sb](=[O])([OH])[OH])cc1)c1ccccc1` it was > 46 µM (inactive).
Consider `[N-]=[N+]=CC(=O)CC[C@H](N)C(=O)O`, for which, in assay [1], the Potency is > 46 µM (inactive).
The same measure, in the same setting: in the case of `O=[As](O)(O)c1ccc2nc3cc([As](=O)(O)O)ccc3nc2c1` it was > 46 µM (inactive); in that of `CC(=O)[C@@H]1CC[C@H]2[C@H]3CC[C@H]4C[C@@H](O)CC[C@]4(C)[C@@H]3CC[C@]12C`, > 46 µM (inactive).
For `CC(C)[C@@]1(NC(=O)[C@H]2C[C@H]3c4cccc5[nH]cc(c45)C[C@@H]3N(C)C2)O[C@]2(O)[C@H]3CCCN3C(=O)[C@H](Cc3ccccc3)N2C1=O`, the Potency in assay [1] was > 46 µM (inactive).
As for `C[C@@]12CC[C@H]3[C@@H](CCC4=C(O)C(=O)CC[C@]43C)[C@H]1CCC2=O`, in assay [1], the Potency is > 46 µM (inactive).
The same measure, in the same setting: in the case of `C[C@@H]1Cc2cc3c(cc2C(c2ccc(N)cc2)=NN1)OCO3` it was > 46 µM (inactive); in that of `CCn1cnc2c(Nc3cccc(Cl)c3)nc(N[C@@H]3CCCC[C@H]3N)nc21`, > 46 µM (inactive); in that of `CCCN1CC[C@@H]2c3cc(O)ccc3CC[C@H]21`, > 46 µM (inactive).
On the same count and under the same terms, in the case of `O=C(O)CSCC(=O)O` it was > 46 µM (inactive).
Still for that read-out and setting: in the case of `C[C@@H]1O[C@H]1P(=O)(O)O` it was > 46 µM (inactive).
For `CC(=O)OCC1=C(C(=O)[O-])N2C(=O)[C@@H](NC(=O)CCC[C@@H](N)C(=O)[O-])[C@@H]2SC1.[Zn+2]`, in assay [1], the Potency was > 46 µM (inactive).
Same read-out and setting: in the case of `Oc1ccc2c3c1O[C@@H]1c4[nH]c5c(c4C[C@@]4(O)[C@@H](C2)N(CC2CC2)CC[C@]314)C[C@]1(O)[C@@H]2Cc3ccc(O)c4c3[C@@]1(CCN2CC1CC1)[C@H]5O4` it was > 46 µM (inactive).
On to `N[C@H](Cn1ccc(=O)[nH]c1=O)C(=O)O`, for which the Potency in assay [1] was > 46 µM (inactive).
Consider `CN1C[C@@H](CS(=O)(=O)N(C)C)C[C@H]2c3cccc4c3c(cn4C)C[C@@H]21`, for which the Potency in assay [1] is > 46 µM (inactive).
The same measure, in the same setting: in the case of `C=CCN1CC[C@]23c4c5ccc(O)c4O[C@@H]2/C(=N/NC(=O)c2ccccc2)CC[C@@]3(O)[C@H]1C5` it was > 46 µM (inactive); in that of `Nc1ncnc2c1ncn2[C@@H]1O[C@@H](COP(=O)(O)CP(=O)(O)OP(=O)(O)O)[C@H](O)[C@@H]1O`, > 46 µM (inactive).
Turning to `Nc1cccc(Cl)c1`, the call in assay [2] and in assay [8] was inactive. The Potency result in assay [3], in [4], in assay [5], in assay [6], in assay [9] and in [12] was “inactive” in each case. The Potency entry in assay [14] and in assay [16] was “inactive” each time. Besides, the max response in assay [7] is 30.4%; in assay [10] it was -7.21% (inactive); in [17], -8.5% (inactive). In addition, in [11], the activity change % (negative = inhibition) is 2.78% (inactive). In addition, the activation in assay [13] was -1.07% (inactive); in assay [15] it was -0.221% (inactive).
